Screening results (PubChem BioAssay)
HBB splice mod = hemoglobin beta splicing modulation | HBB splicing reporter cell assay, activation; EGFP reporter with mutant IVS2-654 intron; response scale: normalised to 500 nM splice-correcting PNA | Potency, µM (titrated, usually from 46.1 µM), for inactives: at the highest dose activation, most hits filed as activators | 65,000 tested, 0.06% active | AID 925; note: potency is the fitted concentration of half-maximal effect; 0% is about no effect
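HeLa cells stably expressing EGFP interrupted by mutant beta-globin intron 2 (IVS2-654), 500/well in 2% FCS. Treated with compound for 2 days at 37C. Splicing correction scored as total well GFP intensity (488 nm excitation, 500-520 nm emission); 500 nM antisense PNA served as control.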
Epigenetic mod = epigenetic GFP locus derepression in mouse cells | Potency, µM (highest dose often 46.1 µM), without a hit: at the highest dose GFP derepression (activation) | AID 597 | mouse C127i GFP locus derepression, cytometry, 30 h | 68,000 tested, 0.09% active; note: % of control where 0% means no effect
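Locus derepression in mouse mammary C127i cells whose integrated CMV-GFP reporter is normally silent; GFP expression after 30 h compound treatment was quantified by counting fluorescent cells.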
IkB sig inh = IkB pathway inhibition in ABC-DLBCL cells. ABC-DLBCL IkBa-CBG/CBR dual luciferase ratio, 4 h; response scale: scaled: untreated 0%, proteasome inhibitor 100%. Potency, µM (doses to about 57.1 µM), for inactives: at the highest dose IkBa stabilization activation. 110,000 tested, 0.04% active; active = well fitted curve in the direction sought with a large enough effect in the signal ratio, not every such curve was filed as active; inconclusive = small, poorly fitted or top-dose-only effect, or a change in a side signal; the % refers to the signal ratio;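 note: potency is the fitted concentration of half-maximal effect; the direction sought is a rising ratio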
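In this assay, an IκBα–CBG68 fusion accumulates when IKK-driven degradation is blocked; native CBR normalizes for cell number. OCI-Ly3 cells were treated 4 h with compound and doxycycline, then green and red light read after Chroma-Glo addition.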
Imprint erasure = induces erasure of genomic imprints in mouse ES cells; mouse ES Peg3-LacZ reporter, beta-gal luminescence, 40 h; Potency, µM (series often up to 60.7 µM), inactives show at the highest dose activity change, positive = activation, usual class: activators; 110,000 tested, 0.02% active; note: potency is the fitted concentration of half-maximal effect
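Each well holds 300 Peg3LacZ-Neo (maternal) female ES cells incubated 40 h at 37C, 5% CO2. LacZ is measured by BetaGlo luminescence, with AC50 and maximum efficacy derived from dose-response curves.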
CRE-bla Fsk = alters forskolin-stimulated CRE reporter signaling in CHO cells; CHO CRE-bla reporter (cAMP response element driving beta-lactamase), forskolin EC10, beta-lactamase ratio; Potency, µM (top dose mostly 38.2 µM), without a hit: at the top dose activity change, negative = inhibition, usual class: activators; 71,000 tested, 2.5% active; AID 662; active = well fitted activation curve with a large enough effect in the signal ratio, with a control signal flat, not every such curve was filed as active; inconclusive = small, poorly fitted or top-dose-only effect, or effect the other way, or a change in a side signal; the % refers to the signal ratio; note: potency is the fitted concentration of half-maximal effect; % of control where 0% means no effect
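Modulation of forskolin signalling: compounds in titration series added with EC10 NKH 477 to CHO cells carrying a CRE-driven beta-lactamase reporter, 3 h, 37C. CCF4 FRET ratio (460/530 nm, ex 405 nm) gives %activity and AC50.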
CHO tox 24h = reduces CRE-bla CHO cell viability after 24 hours | activity, negative = viability loss, % at 46.1 µM | shares compounds with CRE-bla Fsk | CRE-bla CHO viability, ATP luminescence, 24 h | 120 tested, under 10 active
CHO tox 40h = cytotoxicity in CRE-bla CHO cells at 40 h | shares compounds with CRE-bla Fsk | CRE-bla CHO viability, ATP luminescence, 40 h | Potency, µM, for the others: max response, usual class: inhibitors | 120 tested, under 10 active
CREB luc CRC = confirmation of CRE signaling potentiators in HEK293 CREB reporter cells; HEK293 CRE-luc2P, NKH477 EC10 potentiation, luminescence, 4 h; Potency, µM (doses to about 38.3 µM), without a hit: at the highest dose activity, positive = activation, actives largely listed as activators; 120 tested, 80% active; shares compounds with CRE-bla Fsk
Numbers without * were called inactive; u = inconclusive; x = no result given; ! = repeats disagree; [ ] = another dose, or the depositor's remark. Many of the other results were omitted from the sample, so hits are more common in it than they were. Unless noted, calls come from the whole dose curve; as a rule, active = well fitted curve in the direction sought with a large enough effect; inconclusive = small, poorly fitted or top-dose-only effect, or another doubt; inactive = no such curve, though single readings can be large; an effect the other way counts as inactive or inconclusive.

SMILES	HBB splice mod	Epigenetic mod	IkB sig inh	Imprint erasure	CRE-bla Fsk	others
CC[C@H]1[C@@H]2C[C@@H]3[C@@H]4N(C)c5ccccc5[C@@]45C[C@@H]([C@H]2[C@@H]5O)N3[C@@H]1O	x	-5%[9.22 µM]	0%[11.4 µM]	x	-18%
Nc1c(C(=O)OCC2CCCO2)c2nc3ccccc3nc2n1Cc1cccs1 (stereo not given)	-1%[0.369 µM]	-2%	u	-11%	10µM*
CN(C)[C@@H]1C(=O)C(C(N)=O)=C(O)[C@]2(O)C(=O)C3=C(O)c4c(O)cccc4[C@@](C)(O)[C@@H]3C[C@@H]12	x	-5%[9.22 µM]	2%[11.4 µM]	x	u
Cc1cc(C)c(C(=O)CN2CCOCC2)c(C)c1	9%[1.84 µM]	4%	9%	-26%	25µM*
COC(=O)C1=C(C)NC(C)=C(C(=O)OC)C1c1ccccc1[N+](=O)[O-]	-2%	-2%[20.6 µM]	u	-30%	2µM*!
O=C(c1cc(-c2cccnc2)nc2ccc(Cl)cc12)N1CCC2(CC1)OCCO2	-3%	7%	0%	-3%	-2%
COc1cc2c(cc1O)CCN[C@H]2C	x	-5%[9.22 µM]	-1%[11.4 µM]	x	u
C=C(C)[C@H]1[C@H]2OC(=O)[C@@H]1[C@]1(O)C[C@H]3O[C@]34C(=O)O[C@H]2[C@]14C	x	-2%[9.22 µM]	0%[11.4 µM]	x	-9%
C=CCn1c(O)c(C(CC)=NCc2cc(OC)cc(OC)c2)c(=O)[nH]c1=O	3%[1.84 µM]	4%	-1%	-19%	10µM*
COCCOC(=O)c1c(N)n(Cc2ccc(OC)cc2)c2nc3ccccc3nc12	0%[0.369 µM]	2%	0%	-2%	10µM*
C[C@@]12CC[C@H](O)C[C@@H]1CC[C@H]1[C@H]2C[C@@H](O)[C@]2(C)[C@@H](C3=CC(=O)OC3)CC[C@@]12O	x	-2%[9.22 µM]	u	x	-5%
CO[C@@H](C)[C@](O)(C(=O)OC1=CCN2CC[C@H](O)[C@H]12)C(C)C	x	-5%[9.22 µM]	3%[11.4 µM]	x	12%
COc1cc(C2c3cc4c(cc3C(O)[C@H]3COC(=O)C23)OCO4)cc(OC)c1OC (stereo not given in full)	x	x	x	-33%	x
C=C[C@@H]1CN2CC[C@H]1C[C@H]2[C@@H](O)c1ccnc2ccccc12	x	-1%[9.22 µM]	2%[11.4 µM]	x	-12%
Nc1nc2ccc(Cl)cc2c2nc(-c3ccco3)nn12	0%	0%	-1%	1%	0.2µM*	CHO tox 24h=-26;CHO tox 40h=u;CREB luc CRC=u
CN1CSC(=S)N(C)C1	1%	6.3µM*	4%	-33%	-5%
COc1cc2cc(c1Cl)N(C)C(=O)C[C@H](OC(=O)C(C)C)[C@]1(C)O[C@@H]1[C@@H](C)[C@H]1C[C@](O)(NC(=O)O1)[C@@H](OC)/C=C\C=C(\C)C2	-1%[9.22 µM]	6%[9.22 µM]	u	-30%[10.9 µM]	0.016µM*
COCCCn1c(N)c(C(=O)OCCOC)c2nc3ccccc3nc21	2%[0.369 µM]	2%	0%	-1%	10µM*
CCOC(=O)c1c(N)n(CCCOC(=O)c2ccco2)c2nc3ccccc3nc12	-2%[57.5 µM]	-2%	-2%	-12%	10µM*
O=C(c1ccccc1)[C@H]1[C@H](c2ccccc2[N+](=O)[O-])N1C1CCCCC1 (stereo not given in full)	1%[9.22 µM]	-3%[9.22 µM]	5µM*	-21%[10.9 µM]	-16%[7.6 µM]
CCN1C[C@@]2(COC(=O)c3ccccc3N3C(=O)C[C@H](C)C3=O)CC[C@H](OC)[C@@]34[C@@H]5CC6[C@@H](OC)C[C@@](O)([C@H]5[C@H]6OC)C(O)([C@@H]13)[C@@H](OC)[C@H]24	x	-5%[9.22 µM]	0%[11.4 µM]	x	-1%
COc1cc(CCN)ccc1O	-1%	-2%	-2%	-13%	-2%
CC(C)[C@@]1(NC(=O)[C@@H]2C=C3c4cccc5[nH]cc(c45)C[C@@H]3N(C)C2)O[C@]2(O)[C@H]3CCCN3C(=O)[C@H](Cc3ccccc3)N2C1=O	10%	0%	0%	x	17%
O=[N+]([O-])c1ccccc1O	0%	x	-1%	0%	-6%
CCOC(=O)c1c(N)n(Cc2ccc(OC)cc2)c2nc3ccccc3nc12	-1%	-3%	2%	-8%	10µM*
SMILES	HBB splice mod	Epigenetic mod	IkB sig inh	Imprint erasure	CRE-bla Fsk	others
CN(C=O)CP(=O)(O)CN(C)C=O	-2%	4%	-2%	-20%	16µM*
COC(=O)c1c(N)n(Cc2ccc(OC)cc2)c2nc3ccccc3nc12	2%	-3%	u	-16%	16µM*
CC(C)OC(=O)c1c(N)n(Cc2ccco2)c2nc3ccccc3nc12	x	27%[20.6 µM]	x	x	x
[Cd+2].[Cl-].[Cl-]	-2%	x	4µM*	-22%	u
COCCOC(=O)c1c(N)n(Cc2ccco2)c2nc3ccccc3nc12	x	11%[20.6 µM]	x	x	x
CCN(CC)C(=O)N[C@@H]1C=C2c3cccc4[nH]cc(c34)C[C@@H]2N(C)C1	-1%	1%	-4%	x	u
COc1cc([C@H]2c3cc4c(cc3[C@@H](O)[C@@H]3COC(=O)[C@H]23)OCO4)cc(OC)c1OC	-2%[20.6 µM]	6%[20.6 µM]	u	-23%[16.8 µM]	0.013µM*
C[C@@H]1O[C@H](O[C@H]2C[C@@H](O)[C@]3(CO)[C@H]4[C@H](O)C[C@]5(C)[C@@H](C6=CC(=O)OC6)CC[C@@]5(O)[C@H]4CC[C@]3(O)C2)[C@@H](O)[C@H](O)[C@H]1O	x	0%[9.22 µM]	u	x	u
COc1ccc(Cc2nccc3cc(OC)c(OC)cc23)cc1OC	-1%[20.6 µM]	4%[20.6 µM]	u	-17%	0.16µM*	CHO tox 24h=u;CHO tox 40h=u;CREB luc CRC=0.71µM*
O=C(c1cc2cc3ccc(Cl)cc3nc2o1)N1CCC2(CC1)OCCO2	0%	1%	-2%	-8%	3.2µM*
COc1ccc(Cn2c(N)c(C(=O)NCc3ccco3)c3nc4ccccc4nc32)cc1OC	3%[0.369 µM]	0%	16%	-26%	u
